Inconclusive results are not listed. Entries that show only a call come without a potency. Calls of active or inactive are those of the source. Unless noted, calls follow the shape of the dose curve; as a rule, active = well fitted curve in the direction sought with a large enough effect; inconclusive = small, poorly fitted or top-dose-only effect, or another doubt; inactive = no such curve, though single readings can be large; an effect the other way counts as inactive or inconclusive.
Columns and labels:
[1] = biological target: Aldehyde dehydrogenase, mitochondrial (Homo sapiens) (UniProt P05091); assay: qHTS for Inhibitors of the Aldehyde Dehydrogenase Family (ALDH2) Confirmatory screens (AID 2061303; active = well fitted inhibition curve with a large enough effect; title and protocol of this record describe different tests; also: nearly all actives have a fitted effect of over 45% in size; also: potency is read from the fitted curve at half-maximal effect)
[2] = qHTS for Inhibitors of the Aldehyde Dehydrogenase Family (ALDH1A2, ALDH1A3, ALDH2, ALDH3A1) (AID 2061307); also: nearly all actives have a fitted effect of over 50% in size; as to potency: test system not described further here; potency is read from the fitted curve at half-maximal effect
[3] = biological target: Aldehyde dehydrogenase, mitochondrial (Homo sapiens) (UniProt P05091); assay: qHTS for Inhibitors of the Aldehyde Dehydrogenase Family (ALDH2) Primary screen (AID 2061308); also: nearly all actives have a fitted effect of over 55% in size
[4] = biological target: Retinaldehyde dehydrogenase 3 (Homo sapiens) (UniProt P47895); assay: qHTS for Inhibitors of the Aldehyde Dehydrogenase Family (ALDH1A3) Confirmatory screens (AID 2061311); also: potency is read from the fitted curve at half-maximal effect; nearly all actives have a fitted effect of over 60% in size
[5] = biological target: Retinal dehydrogenase 2 (Homo sapiens) (UniProt O94788); assay: qHTS for Inhibitors of the Aldehyde Dehydrogenase Family (ALDH1A2) Confirmation screens (AID 2061314); also: nearly all actives have a fitted effect of over 65% in size

## Cc1ccc(C(=O)N2CCC(N3CCN(Cc4ccc(F)cc4)C(=O)C3=O)CC2)cc1
[1]
  Potency: inactive

## CN(CC(=O)Nc1cccc(F)c1)S(=O)(=O)c1ccc2c(c1)n(C)c(=O)c(=O)n2C
[1]
  Potency: inactive

## Cc1ccc(-c2cnc(N3CCC(C(N)=O)CC3)s2)cc1
[1]
  Potency: 25.1 µM (active)
[2]
  Potency: 10.1 µM (active)
[3]
  Potency: inactive

## CN(Cc1ccc(-c2ccccc2)cc1)[S+](=O)([O-])c1cccc(C(F)(F)F)c1
[1]
  Potency: inactive

## Oc1cc(Nc2cccnc2)cc2cccnc12
[1]
  Potency: inactive
[2]
  Potency: inactive
[3]
  Potency: inactive
[4]
  Potency: 0.283 µM (active)
[5]
  Potency: inactive
